Assay in all cases: DAPPL (digital affinity profiling via proximity ligation, sequencing); 10 mM Tris-HCl pH 7.5, 50 mM NaCl, 1 mM DTT, 4% glycerol, room temperature, 30 min; GST-TFs on glutathione beads, 16-mer random dsDNA library, 0.1% formaldehyde crosslink after washing; high values mean tight binding
Assay [1] deals with T1, FLI1 (Homo sapiens, UniProt Q01543 1-452).
T1 sequence: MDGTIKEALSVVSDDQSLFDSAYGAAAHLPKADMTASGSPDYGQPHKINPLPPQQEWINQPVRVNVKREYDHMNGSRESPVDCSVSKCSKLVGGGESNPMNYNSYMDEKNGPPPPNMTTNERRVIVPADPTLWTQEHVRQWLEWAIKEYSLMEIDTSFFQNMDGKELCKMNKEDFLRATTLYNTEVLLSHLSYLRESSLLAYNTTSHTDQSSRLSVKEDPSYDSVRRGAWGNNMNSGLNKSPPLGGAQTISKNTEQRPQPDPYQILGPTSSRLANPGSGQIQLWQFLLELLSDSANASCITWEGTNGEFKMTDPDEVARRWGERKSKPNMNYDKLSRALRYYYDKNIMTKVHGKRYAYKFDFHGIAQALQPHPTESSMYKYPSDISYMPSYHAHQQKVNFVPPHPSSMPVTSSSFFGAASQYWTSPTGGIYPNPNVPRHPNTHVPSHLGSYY
To be noted: protein: recombinant; tags: N-terminal GST; dsDNA, one strand shown. In a few lines: (§1)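 The binding signal reported is, for every hexamer, its read frequency for a factor over its read frequency for the tag-only sample. Reads came from pools of yeast-expressed, GST-fused human transcription factors on glutathione beads, barcoded with DNA and mixed with that sample, which were incubated with 200 nmole of a random double-stranded 16-mer DNA library in Tris/NaCl/DTT/glycerol buffer at room temperature for 30 min. After washing, the pools were crosslinked with 0.1% formaldehyde, proximity-ligated with BsaI/T4 ligase for 1 h at 37 °C, PCR-amplified and sequenced on an Illumina NextSeq500.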

Assay [2] has as its target T2, ELK1 (Homo sapiens, UniProt P19419 1-428).
T2 sequence: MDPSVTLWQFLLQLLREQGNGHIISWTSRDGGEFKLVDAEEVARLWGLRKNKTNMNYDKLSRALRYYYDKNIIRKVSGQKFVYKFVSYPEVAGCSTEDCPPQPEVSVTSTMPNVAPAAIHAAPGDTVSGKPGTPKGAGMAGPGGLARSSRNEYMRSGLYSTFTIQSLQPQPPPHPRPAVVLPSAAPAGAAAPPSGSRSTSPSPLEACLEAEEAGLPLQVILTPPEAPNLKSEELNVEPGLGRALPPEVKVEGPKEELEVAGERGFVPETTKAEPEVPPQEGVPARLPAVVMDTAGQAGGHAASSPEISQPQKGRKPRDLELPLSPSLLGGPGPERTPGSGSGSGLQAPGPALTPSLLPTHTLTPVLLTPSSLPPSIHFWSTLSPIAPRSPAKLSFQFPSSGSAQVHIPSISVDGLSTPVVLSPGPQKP
Particulars: protein: recombinant; tags: N-terminal GST; dsDNA, one strand shown. In a few lines:
as §1

Assay [3] deals with T3, GABPA (Homo sapiens, UniProt Q06546 1-454).
T3 sequence: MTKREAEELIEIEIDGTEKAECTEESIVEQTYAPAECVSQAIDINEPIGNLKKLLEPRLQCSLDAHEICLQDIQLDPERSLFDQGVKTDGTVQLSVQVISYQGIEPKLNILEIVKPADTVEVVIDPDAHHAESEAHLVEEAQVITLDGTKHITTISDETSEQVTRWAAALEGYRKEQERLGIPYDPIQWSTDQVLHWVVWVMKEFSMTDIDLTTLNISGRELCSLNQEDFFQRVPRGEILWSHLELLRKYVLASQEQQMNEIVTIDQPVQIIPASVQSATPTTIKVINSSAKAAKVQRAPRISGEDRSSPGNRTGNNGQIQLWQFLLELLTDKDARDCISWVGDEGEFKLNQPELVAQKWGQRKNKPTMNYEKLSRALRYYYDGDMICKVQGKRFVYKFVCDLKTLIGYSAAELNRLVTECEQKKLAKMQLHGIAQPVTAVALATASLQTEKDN
Particulars: protein: recombinant; tags: N-terminal GST; dsDNA, one strand shown. The gist of the method: as §1

The target of assay [4] is T4, ERG (Homo sapiens, UniProt P11308 1-479).
T4 sequence: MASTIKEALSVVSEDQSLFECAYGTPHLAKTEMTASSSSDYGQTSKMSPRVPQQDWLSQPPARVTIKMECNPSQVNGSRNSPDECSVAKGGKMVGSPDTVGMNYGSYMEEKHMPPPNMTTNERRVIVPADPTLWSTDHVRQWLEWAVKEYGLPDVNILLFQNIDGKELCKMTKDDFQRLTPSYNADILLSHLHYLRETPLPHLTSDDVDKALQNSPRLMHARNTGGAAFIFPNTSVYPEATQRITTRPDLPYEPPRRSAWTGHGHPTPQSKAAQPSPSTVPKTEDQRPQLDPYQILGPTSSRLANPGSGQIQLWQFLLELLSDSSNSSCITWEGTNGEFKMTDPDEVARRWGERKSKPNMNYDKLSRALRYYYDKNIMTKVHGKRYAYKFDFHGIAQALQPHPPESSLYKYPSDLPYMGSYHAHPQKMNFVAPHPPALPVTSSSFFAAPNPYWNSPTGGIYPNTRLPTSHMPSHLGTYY
To be noted: protein: recombinant; tags: N-terminal GST; dsDNA, one strand shown. The gist of the method: as §1

In assay [5] the target is ELF1 (Homo sapiens, UniProt P32519 1-619). Particulars: protein: recombinant; tags: N-terminal GST; dsDNA, one strand shown. In a few lines:
as §1

In assay [6] the target is T5, EHF (Homo sapiens, UniProt Q9NZC4 1-300).
T5 sequence: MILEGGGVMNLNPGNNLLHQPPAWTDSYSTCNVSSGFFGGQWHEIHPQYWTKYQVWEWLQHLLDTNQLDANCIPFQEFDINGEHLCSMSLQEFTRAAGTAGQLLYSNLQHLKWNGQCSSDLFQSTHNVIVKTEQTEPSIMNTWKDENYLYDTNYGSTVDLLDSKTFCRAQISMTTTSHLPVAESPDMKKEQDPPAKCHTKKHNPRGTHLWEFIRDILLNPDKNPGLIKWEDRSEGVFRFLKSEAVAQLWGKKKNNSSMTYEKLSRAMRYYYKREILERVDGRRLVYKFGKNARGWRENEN
To be noted: protein: recombinant; tags: N-terminal GST; dsDNA, one strand shown. In a few lines:
as §1

Assay [7] has as its target SPI1 (Homo sapiens, UniProt P17947 1-270). To be noted: protein: recombinant; tags: N-terminal GST; dsDNA, one strand shown. In a few lines:
as §1

The target in assay [8] is SPIB (Homo sapiens, UniProt Q01892 1-262). To be noted: protein: recombinant; tags: N-terminal GST; dsDNA, one strand shown. The gist of the method:
as §1

Assay [9] has as its target T6, ELK3 (Homo sapiens, UniProt P41970 1-407).
T6 sequence: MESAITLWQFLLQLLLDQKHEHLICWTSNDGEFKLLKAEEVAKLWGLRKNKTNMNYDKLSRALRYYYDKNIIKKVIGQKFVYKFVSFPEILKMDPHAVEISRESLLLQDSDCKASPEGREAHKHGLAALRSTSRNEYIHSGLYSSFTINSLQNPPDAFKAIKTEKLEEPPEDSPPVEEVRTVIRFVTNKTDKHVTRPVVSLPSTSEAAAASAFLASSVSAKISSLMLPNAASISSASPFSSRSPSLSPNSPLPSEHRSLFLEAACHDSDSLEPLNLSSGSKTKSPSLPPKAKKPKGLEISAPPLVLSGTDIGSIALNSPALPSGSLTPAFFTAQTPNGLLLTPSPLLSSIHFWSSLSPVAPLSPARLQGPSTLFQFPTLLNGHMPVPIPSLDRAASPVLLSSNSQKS
Particulars: protein: recombinant; tags: N-terminal GST; dsDNA, one strand shown. In a few lines: as §1

In assay [10] the target is T7, FEV (Homo sapiens, UniProt Q99581 1-238).
T7 sequence: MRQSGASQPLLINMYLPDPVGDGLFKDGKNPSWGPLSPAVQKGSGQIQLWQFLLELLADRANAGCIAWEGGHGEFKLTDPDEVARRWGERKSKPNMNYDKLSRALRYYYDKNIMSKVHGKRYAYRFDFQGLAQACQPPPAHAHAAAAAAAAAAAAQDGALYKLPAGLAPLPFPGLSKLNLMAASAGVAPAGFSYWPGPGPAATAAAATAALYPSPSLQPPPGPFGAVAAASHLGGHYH
Particulars: protein: recombinant; tags: N-terminal GST; dsDNA, one strand shown. In a few lines:
as §1

Assay [11] has as its target ETV5 (Homo sapiens, UniProt P41161 1-510). To be noted: protein: recombinant; tags: N-terminal GST; dsDNA, one strand shown. In a few lines: as §1
For assay [12], the target named is HSF1 (Homo sapiens, UniProt Q00613 1-529). Particulars: protein: recombinant; tags: N-terminal GST; chain copies: 3; dsDNA, one strand shown. The gist of the method: as §1
For assay [13], the target named is T8, SPIC (Homo sapiens, UniProt Q8N5J4 1-248).
T8 sequence: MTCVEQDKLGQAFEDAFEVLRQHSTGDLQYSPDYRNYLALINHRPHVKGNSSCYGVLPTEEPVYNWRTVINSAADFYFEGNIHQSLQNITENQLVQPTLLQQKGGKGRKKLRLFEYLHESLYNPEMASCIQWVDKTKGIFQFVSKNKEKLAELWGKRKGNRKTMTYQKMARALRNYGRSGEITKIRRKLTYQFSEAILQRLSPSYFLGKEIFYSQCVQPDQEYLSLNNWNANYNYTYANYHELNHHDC
Particulars: protein: recombinant; tags: N-terminal GST; dsDNA, one strand shown. The gist of the method: as §1

Assay [14] has as its target ELF4 (Homo sapiens, UniProt Q99607 1-663). Particulars: protein: recombinant; tags: N-terminal GST; dsDNA, one strand shown. The gist of the method:
as §1

The target in assay [15] is T9, ELK4 (Homo sapiens, UniProt P28324-2 1-405).
T9 sequence: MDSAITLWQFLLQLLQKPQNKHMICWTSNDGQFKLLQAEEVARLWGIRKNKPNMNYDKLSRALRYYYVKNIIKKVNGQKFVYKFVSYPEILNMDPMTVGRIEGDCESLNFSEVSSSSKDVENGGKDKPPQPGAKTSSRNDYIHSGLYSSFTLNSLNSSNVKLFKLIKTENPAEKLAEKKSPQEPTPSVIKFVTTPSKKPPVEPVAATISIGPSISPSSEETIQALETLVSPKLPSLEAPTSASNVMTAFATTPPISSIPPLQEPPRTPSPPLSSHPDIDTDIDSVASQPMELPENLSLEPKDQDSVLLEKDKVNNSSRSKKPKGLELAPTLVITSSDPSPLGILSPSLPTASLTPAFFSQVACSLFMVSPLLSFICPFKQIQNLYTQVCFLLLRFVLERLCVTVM
Particulars: protein: recombinant; tags: N-terminal GST; dsDNA, one strand shown. In a few lines: as §1

Assay [16] addresses T10, ETV2 (Homo sapiens, UniProt O00321 1-342).
T10 sequence: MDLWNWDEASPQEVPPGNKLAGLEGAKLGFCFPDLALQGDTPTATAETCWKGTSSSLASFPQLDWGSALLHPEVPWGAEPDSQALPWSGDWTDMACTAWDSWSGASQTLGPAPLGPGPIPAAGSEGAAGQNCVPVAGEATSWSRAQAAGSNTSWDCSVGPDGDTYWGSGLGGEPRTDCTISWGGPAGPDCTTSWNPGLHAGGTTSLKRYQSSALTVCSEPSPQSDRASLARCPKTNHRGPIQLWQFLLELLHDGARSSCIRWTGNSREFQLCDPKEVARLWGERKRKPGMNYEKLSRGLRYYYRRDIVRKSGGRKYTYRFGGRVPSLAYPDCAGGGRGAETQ
Particulars: protein: recombinant; tags: N-terminal GST; dsDNA, one strand shown. In a few lines: as §1

Assay [17] addresses T11, ELF3 (Homo sapiens, UniProt P78545 1-371).
T11 sequence: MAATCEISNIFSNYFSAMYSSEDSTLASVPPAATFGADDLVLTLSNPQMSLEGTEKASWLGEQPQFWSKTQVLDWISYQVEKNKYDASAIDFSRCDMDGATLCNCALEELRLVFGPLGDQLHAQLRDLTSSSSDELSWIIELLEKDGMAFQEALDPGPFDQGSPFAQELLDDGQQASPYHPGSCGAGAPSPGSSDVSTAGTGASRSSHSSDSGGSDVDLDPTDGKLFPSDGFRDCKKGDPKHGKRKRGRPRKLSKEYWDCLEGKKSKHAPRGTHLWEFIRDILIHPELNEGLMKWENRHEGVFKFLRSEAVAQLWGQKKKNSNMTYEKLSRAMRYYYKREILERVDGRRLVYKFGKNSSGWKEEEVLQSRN
To be noted: protein: recombinant; tags: N-terminal GST; dsDNA, one strand shown. The gist of the method:
as §1

In assay [18] the target is CRX (Homo sapiens, UniProt O43186 1-299). To be noted: protein: recombinant; tags: N-terminal GST; dsDNA, one strand shown. In a few lines:
as §1

Assay [19] deals with ETV1 (Homo sapiens, UniProt P50549 1-477). To be noted: protein: recombinant; tags: N-terminal GST; dsDNA, one strand shown. In a few lines: as §1
Chain of ETV1 (P50549 whole entry): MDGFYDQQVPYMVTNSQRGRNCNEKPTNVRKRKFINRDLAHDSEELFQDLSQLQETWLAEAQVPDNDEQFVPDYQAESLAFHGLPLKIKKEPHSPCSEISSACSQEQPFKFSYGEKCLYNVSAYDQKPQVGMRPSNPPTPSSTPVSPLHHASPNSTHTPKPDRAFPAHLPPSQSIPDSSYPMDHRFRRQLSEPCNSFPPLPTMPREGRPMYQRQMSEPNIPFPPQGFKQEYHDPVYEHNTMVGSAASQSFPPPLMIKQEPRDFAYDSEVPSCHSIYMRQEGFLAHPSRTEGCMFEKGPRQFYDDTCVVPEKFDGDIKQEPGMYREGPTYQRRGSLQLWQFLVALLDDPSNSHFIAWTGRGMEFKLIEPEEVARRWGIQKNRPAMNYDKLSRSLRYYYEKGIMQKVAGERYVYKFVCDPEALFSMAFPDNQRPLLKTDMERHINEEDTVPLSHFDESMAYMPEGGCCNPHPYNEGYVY

Chain of ELF1 (P32519 whole entry): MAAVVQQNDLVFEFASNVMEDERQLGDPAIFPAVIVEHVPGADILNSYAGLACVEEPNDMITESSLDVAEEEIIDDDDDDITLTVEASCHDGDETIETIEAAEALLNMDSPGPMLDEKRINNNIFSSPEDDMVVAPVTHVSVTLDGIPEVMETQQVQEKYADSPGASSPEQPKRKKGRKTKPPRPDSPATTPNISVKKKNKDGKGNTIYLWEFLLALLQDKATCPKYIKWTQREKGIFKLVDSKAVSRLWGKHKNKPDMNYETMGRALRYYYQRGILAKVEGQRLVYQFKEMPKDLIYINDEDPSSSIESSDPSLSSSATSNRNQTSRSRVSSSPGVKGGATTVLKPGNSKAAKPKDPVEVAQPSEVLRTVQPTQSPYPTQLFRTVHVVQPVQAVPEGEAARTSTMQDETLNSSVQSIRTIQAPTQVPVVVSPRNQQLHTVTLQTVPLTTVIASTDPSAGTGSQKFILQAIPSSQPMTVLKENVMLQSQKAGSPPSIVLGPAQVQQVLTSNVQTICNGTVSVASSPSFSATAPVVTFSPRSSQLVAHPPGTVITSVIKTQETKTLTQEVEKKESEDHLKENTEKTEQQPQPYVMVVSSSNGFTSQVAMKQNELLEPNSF
Chain of CRX (O43186 whole entry): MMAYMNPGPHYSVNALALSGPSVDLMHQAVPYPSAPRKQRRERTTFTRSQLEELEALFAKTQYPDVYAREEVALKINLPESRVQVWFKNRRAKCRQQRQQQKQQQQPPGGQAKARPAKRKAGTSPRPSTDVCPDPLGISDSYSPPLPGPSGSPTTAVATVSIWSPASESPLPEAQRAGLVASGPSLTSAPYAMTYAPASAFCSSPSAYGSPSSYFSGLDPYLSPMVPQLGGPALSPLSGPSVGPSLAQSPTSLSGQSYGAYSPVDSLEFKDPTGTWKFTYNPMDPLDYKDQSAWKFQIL
Chain of ETV5 (P41161 whole entry): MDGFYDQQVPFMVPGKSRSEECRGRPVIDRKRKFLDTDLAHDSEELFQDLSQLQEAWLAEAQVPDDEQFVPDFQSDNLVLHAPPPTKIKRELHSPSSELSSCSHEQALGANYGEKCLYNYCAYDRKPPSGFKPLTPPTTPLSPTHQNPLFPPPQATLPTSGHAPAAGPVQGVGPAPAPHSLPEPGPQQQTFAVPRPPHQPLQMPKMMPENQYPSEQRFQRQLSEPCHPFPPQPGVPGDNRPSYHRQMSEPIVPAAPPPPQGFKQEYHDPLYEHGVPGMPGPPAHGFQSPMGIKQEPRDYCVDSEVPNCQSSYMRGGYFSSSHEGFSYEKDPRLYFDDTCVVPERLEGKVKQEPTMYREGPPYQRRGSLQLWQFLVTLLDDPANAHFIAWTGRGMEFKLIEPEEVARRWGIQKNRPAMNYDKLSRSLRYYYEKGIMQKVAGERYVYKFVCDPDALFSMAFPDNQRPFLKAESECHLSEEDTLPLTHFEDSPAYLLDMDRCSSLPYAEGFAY
Chain of ELF4 (Q99607 whole entry): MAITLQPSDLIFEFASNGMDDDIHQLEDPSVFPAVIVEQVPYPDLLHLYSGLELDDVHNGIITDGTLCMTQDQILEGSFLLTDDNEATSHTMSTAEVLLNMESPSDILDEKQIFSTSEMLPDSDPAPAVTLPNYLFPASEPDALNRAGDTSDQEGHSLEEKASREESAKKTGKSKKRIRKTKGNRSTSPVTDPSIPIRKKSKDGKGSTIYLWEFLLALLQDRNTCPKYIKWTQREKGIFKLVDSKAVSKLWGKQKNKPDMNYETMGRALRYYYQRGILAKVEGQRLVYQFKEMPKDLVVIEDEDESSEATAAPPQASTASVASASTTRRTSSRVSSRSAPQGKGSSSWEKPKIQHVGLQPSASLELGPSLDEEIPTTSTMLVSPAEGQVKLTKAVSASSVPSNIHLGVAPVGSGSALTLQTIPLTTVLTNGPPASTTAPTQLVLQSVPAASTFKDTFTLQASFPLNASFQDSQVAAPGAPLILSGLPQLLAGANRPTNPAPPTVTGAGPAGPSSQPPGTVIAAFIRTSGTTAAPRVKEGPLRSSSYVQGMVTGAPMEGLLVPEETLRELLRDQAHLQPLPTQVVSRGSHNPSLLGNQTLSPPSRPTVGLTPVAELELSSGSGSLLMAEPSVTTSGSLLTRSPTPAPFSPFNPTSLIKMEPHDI
Chain of SPIB (Q01892 whole entry): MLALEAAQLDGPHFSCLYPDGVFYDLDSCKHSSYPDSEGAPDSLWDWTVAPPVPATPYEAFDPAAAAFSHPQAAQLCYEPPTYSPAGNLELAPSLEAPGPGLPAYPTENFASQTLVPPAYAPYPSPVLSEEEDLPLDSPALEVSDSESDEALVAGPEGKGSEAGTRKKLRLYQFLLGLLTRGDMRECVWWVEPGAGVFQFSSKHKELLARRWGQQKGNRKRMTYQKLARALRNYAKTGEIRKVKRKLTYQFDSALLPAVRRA
Chain of HSF1 (Q00613 whole entry): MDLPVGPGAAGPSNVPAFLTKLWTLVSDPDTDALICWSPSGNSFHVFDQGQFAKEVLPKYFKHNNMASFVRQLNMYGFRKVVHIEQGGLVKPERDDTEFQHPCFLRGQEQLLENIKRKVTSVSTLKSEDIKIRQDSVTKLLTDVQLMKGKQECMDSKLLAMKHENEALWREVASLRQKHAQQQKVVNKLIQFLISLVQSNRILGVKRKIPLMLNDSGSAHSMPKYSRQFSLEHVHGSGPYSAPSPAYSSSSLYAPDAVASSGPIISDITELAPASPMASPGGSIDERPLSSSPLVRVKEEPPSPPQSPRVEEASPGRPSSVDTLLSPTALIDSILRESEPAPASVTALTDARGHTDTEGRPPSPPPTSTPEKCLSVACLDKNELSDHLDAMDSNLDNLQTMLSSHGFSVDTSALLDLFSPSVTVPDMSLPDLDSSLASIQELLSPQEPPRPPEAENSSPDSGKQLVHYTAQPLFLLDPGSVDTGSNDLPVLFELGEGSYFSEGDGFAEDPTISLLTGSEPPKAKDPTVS

Take ACCCTC: the binding signal in assay [1] is 1.2 fold enrichment (6-mer frequency, TF over GST control); in assay [2] it was 1.27 fold enrichment (6-mer frequency, TF over GST control); in assay [3], 1.15 fold enrichment (6-mer frequency, TF over GST control); in assay [4], 1.1 fold enrichment (6-mer frequency, TF over GST control); in assay [5], 1.13 fold enrichment (6-mer frequency, TF over GST control); in assay [6] it was 1.1 fold enrichment (6-mer frequency, TF over GST control). For the same sequence, the binding signal in assay [7] was 1.12 fold enrichment (6-mer frequency, TF over GST control); in assay [8], 1.14 fold enrichment (6-mer frequency, TF over GST control); in assay [9], 1.31 fold enrichment (6-mer frequency, TF over GST control); in assay [10], 1.15 fold enrichment (6-mer frequency, TF over GST control); in assay [11], 1.2 fold enrichment (6-mer frequency, TF over GST control); in assay [12], 1.11 fold enrichment (6-mer frequency, TF over GST control). The binding signal in assay [13] was 1.24 fold enrichment (6-mer frequency, TF over GST control); in assay [14], 1.25 fold enrichment (6-mer frequency, TF over GST control); in assay [15], 1.01 fold enrichment (6-mer frequency, TF over GST control); in assay [16], 1.15 fold enrichment (6-mer frequency, TF over GST control); in assay [17], 1.12 fold enrichment (6-mer frequency, TF over GST control); in assay [18], 1.11 fold enrichment (6-mer frequency, TF over GST control). For the same sequence, the binding signal in assay [19] is 1.14 fold enrichment (6-mer frequency, TF over GST control).
